Experimental data as given in PubChem BioAssay AID1508602 (The Scripps Research Institute Molecular Screening Center, 2020).
The campaign covered roughly 650,000 compounds. About 6,800 (1%) were called active. What follows is part of a selection rich in actives, with near analogues and random picks from the rest. A number with no mark means an inactive call. Rule as the data show it: active = activation above about 4.9%; inactive = the rest.

What follows are molecules tested against G-protein coupled receptor 151 (Homo sapiens) (UniProt Q8TDV0) (assay: activators of human GPR151, primary screen, cell-based, PathHunter beta-arrestin, luminescence (AID 1508602;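 also: 0% = median of compound wells and 100% = cells with positive control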)). Settings: PathHunter beta-arrestin GPR151 cells, at 11.2 µM, hits give high values.
Chain of G-protein coupled receptor 151 (Homo sapiens) (Q8TDV0 whole entry, looked up): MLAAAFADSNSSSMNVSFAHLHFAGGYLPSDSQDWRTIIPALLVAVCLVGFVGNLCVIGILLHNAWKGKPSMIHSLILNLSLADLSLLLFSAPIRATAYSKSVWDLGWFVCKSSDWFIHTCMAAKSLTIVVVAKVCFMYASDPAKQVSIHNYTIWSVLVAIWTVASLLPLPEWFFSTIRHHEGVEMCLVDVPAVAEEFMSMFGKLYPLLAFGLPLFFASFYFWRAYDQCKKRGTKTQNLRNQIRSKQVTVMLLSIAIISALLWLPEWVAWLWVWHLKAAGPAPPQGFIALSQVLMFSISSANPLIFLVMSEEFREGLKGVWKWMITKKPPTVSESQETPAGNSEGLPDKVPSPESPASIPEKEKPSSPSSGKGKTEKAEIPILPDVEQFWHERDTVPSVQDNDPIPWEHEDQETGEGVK

Which activation does the source give for `CN(C)c1cc(Oc2ccc(=O)[nH]n2)nc(N(C)C)n1` here?
The activation was 0.738%.

With `COc1ccc(CC(=O)Nc2ccc(C(=O)Nc3ccccc3C(=O)O)cc2)cc1` as the molecule, how does the activation read?
Its activation is 1.57%.

For `CCOc1ccc(NC(=O)Nc2ccc(N(C)C(C)=O)cc2)cc1`, which activation is on record?
Its activation is 6.4% (active).

With `CCCN1CCC(N2CCN(c3cccc(Cl)c3)CC2)CC1` as the molecule, how does the activation read?
Its activation is -0.685%.

Which activation does the source give for `FC(F)(F)c1cccc(CNc2nc(Nc3ccc(N4CCOCC4)cc3)nc3c2ncn3-c2ccsc2)c1` here?
Its activation is 0.773%.

For `COC(=O)C1=CN(CC2CCCO2)C=C(C(=O)OC)C1c1ccc(OC)c(O)c1` (stereo not given), which activation is on record?
The activation was 1.3%.

How did the activation turn out when `O=C(CC1C(=O)NCCN1C(=O)c1ccc([N+](=O)[O-])cc1)Nc1cccc(Cl)c1` (stereo not given) was run?
Its activation is 7.94% (active).

For `CN(Cc1ccno1)C(=O)CC1C(=O)NCCN1Cc1ccoc1` (stereo not given), which activation is on record?
The activation was 1.36%.

With `CCC(CC)C(=O)Nc1ccc(S(=O)(=O)Nc2ncccn2)cc1` as the molecule, how does the activation read?
Its activation is -0.125%.

Which activation does the source give for `CC(=O)OCc1cn(-c2nonc2N)nn1` here?
The activation was 2.37%.

`O=C(Nc1ccc(N2CCCCC2)c(Cl)c1)c1ccc([N+](=O)[O-])o1` was tested. Which activation did it give?
The activation was 1.67%.

`CCOc1ccc(NC(=O)/C(C#N)=C\c2ccc(OC)cc2)cc1` was tested. Which activation did it give?
Its activation is -0.986%.

How did the activation turn out when `Cc1ccc(-n2[nH]c(C)c(C=Nc3ccc(N=Cc4c(C)[nH]n(-c5ccc(C)c(C)c5)c4=O)cc3)c2=O)cc1C` was run?
Its activation is 1.34%.

`S=C(NCc1ccccc1)NCc1nc2ccccc2[nH]1` was tested. Which activation did it give?
The activation was 1.09%.

How did the activation turn out when `Cc1nn(CC(=O)N(CC2CCCO2)C2CCS(=O)(=O)C2)c(C)c1[N+](=O)[O-]` (stereo not given) was run?
Its activation is 0.461%.

How did the activation turn out when `O=C(CSc1nnc(NC(=O)CCc2ccccc2)s1)NCc1ccc(F)cc1` was run?
The activation was -2.57%.

`CC1CCN(c2nc3ccc(C(=O)NCCCOC(C)C)cc3s2)CC1` was tested. Which activation did it give?
Its activation is -0.0522%.

`COc1ccccc1C1C(C(=O)Nc2ccc(F)cc2)=C(C)Nc2nc(CCCO)nn21` (stereo not given) was tested. Which activation did it give?
The activation was -0.0995%.

Which activation does the source give for `CCc1cccc(CC)c1NC(=O)CCS(=O)(=O)c1ccc2c(c1)SCC(=O)N2` here?
Its activation is -0.523%.

`CC(C)(C)CC(C)(C)c1ccc(OCC(=O)NNC(=O)c2ccccc2Cl)cc1` was tested. Which activation did it give?
The activation was -0.581%.

`CC(C)(C)OC(=O)N1CCC[C@H]1C(=O)c1cccnc1` was tested. Which activation did it give?
The activation was 0.241%.

`CC(=O)NS(=O)(=O)c1ccc(NC(=O)/C=C/c2ccccc2Cl)cc1` was tested. Which activation did it give?
Its activation is 0.647%.

For `CCOc1ccccc1CNn1c(-c2ccc(OC)cc2)nc2ccccc2c1=O`, which activation is on record?
The activation was -1.68%.

With `Cc1nc2ccccc2c(=O)n1-c1ccc(OC(F)(F)C(F)F)cc1` as the molecule, how does the activation read?
The activation was -0.339%.

Which activation does the source give for `CCCC(=O)Nc1ccc(S(=O)(=O)N(Cc2ccsc2)C2CC2)cc1` here?
The activation was 0.722%.

With `O=C(Nc1ccc2c(c1)C(=O)Nc1cc(Cl)ccc1O2)c1cccc(F)c1` as the molecule, how does the activation read?
The activation was -0.172%.

`Cc1cc2nc(-c3cccc(NC(=O)COc4ccc(Br)cc4)c3)oc2cc1C` was tested. Which activation did it give?
The activation was -0.225%.

How did the activation turn out when `Cc1ccc(NCc2ccccc2CO)cc1` was run?
Its activation is -5.47%.

How did the activation turn out when `Cc1cc2[nH]c(=O)c(=O)[nH]c2cc1S(=O)(=O)Nc1ccc(Br)cc1F` was run?
Its activation is 1.29%.

For `COc1ccc2c(c1)C=C(CN1CCN(CC3CCCCC3)C(CCO)C1)CO2` (stereo not given), which activation is on record?
The activation was 5.13% (active).

`Cc1cc(Nc2ccc(F)cc2)n2cnnc2n1` was tested. Which activation did it give?
The activation was 9.65% (active).

How did the activation turn out when `Cc1nc(SCC(=O)Nc2cccc3ccccc23)n[nH]1` was run?
The activation was -0.295%.

For `CC1CCCN(C(=O)NCc2noc3ccccc23)C1` (stereo not given), which activation is on record?
The activation was -1.14%.

For `O=C(N/N=C/c1cccc(Cl)c1Cl)c1cccs1`, which activation is on record?
Its activation is 10.6% (active).

With `CCC(CC)C(=O)Nc1cccc(F)c1` as the molecule, how does the activation read?
The activation was 4.27%.

For `Cc1c(C)n2c(SCC(=O)Nc3ccc4c(c3)OCO4)nnc2[nH]c1=O`, which activation is on record?
Its activation is 1.02%.

With `CCNc1nc2ccc(C(=O)Nc3ccc(NC(C)=O)cc3)cc2s1` as the molecule, how does the activation read?
Its activation is -3.46%.

`CCC1=C(C)c2cc3nc(C(=O)OCc4ccccc4)c(C)c-3c(C)n2C1C` (stereo not given) was tested. Which activation did it give?
Its activation is 5.68% (active).

Which activation does the source give for `Cc1ccc2c(CC(=O)N3CCc4ccccc4C3)cc(=O)oc2c1` here?
Its activation is -1.02%.

With `N#Cc1ccc(C(=O)OCc2ccc(Br)cc2)cc1` as the molecule, how does the activation read?
Its activation is -1.47%.

With `COc1ccc2c(=O)c(C(=O)O)c[nH]c2c1` as the molecule, how does the activation read?
The activation was -1.56%.

Which activation does the source give for `COc1ccc(N2C(=O)CN(C(=O)c3cc(C(F)(F)F)[nH]n3)CC23CCCC3)cc1` here?
The activation was -0.225%.

For `CCNc1nc(NC(C)C)nc(OCCOC(=O)c2ccccc2)n1`, which activation is on record?
Its activation is 1.89%.

For `CCOC(=O)c1sc(NC(=O)CSc2ncccn2)c(C#N)c1C`, which activation is on record?
The activation was 4.97% (active).

`CC(=O)Oc1cc2c(C(=O)NCCN3CCOCC3)c(C)oc2c2ccccc12` was tested. Which activation did it give?
The activation was 7.59% (active).

`CCc1cc2c(=O)c(-c3ccc4c(c3)OCCCO4)coc2cc1OC(=O)N1CCOCC1` was tested. Which activation did it give?
The activation was 8.05% (active).

How did the activation turn out when `Cc1cccc(C)c1-n1c(=S)sc2c(=O)n(-c3cccc(Cl)c3)c(SCC#N)nc21` was run?
The activation was 7.07% (active).

`COc1ccc(NC(=O)CSc2nc3n[nH]c(C)c3c(=N)n2-c2ccccc2Cl)c(OC)c1` was tested. Which activation did it give?
The activation was 0.84%.

With `CCCN(CCC)C(=O)c1cc2cccc(OC)c2oc1=O` as the molecule, how does the activation read?
Its activation is 2.62%.

With `O=S(=O)(c1ccc(F)cc1)N1CCN(C(=S)NC2CCCC2)CC1` as the molecule, how does the activation read?
The activation was -1.65%.

For `CCOC(=O)c1cc2c(C)n(Cc3ccccc3)c(C)c2cc(C(=O)OCC)c1=O`, which activation is on record?
The activation was -0.0778%.

With `O=C1c2cccnc2C(=O)N1CCc1ccc(S(=O)(=O)N2CCCc3ccccc32)cc1` as the molecule, how does the activation read?
Its activation is -2.73%.

How did the activation turn out when `COc1ccc(CCNc2ncnc3c2nc(Nc2cccc(N(C)C)c2)n3C(C)C)cc1` was run?
Its activation is -3.07%.

With `C=CCc1cc(C)ccc1OCCCn1ccnc1` as the molecule, how does the activation read?
The activation was 2.6%.

Which activation does the source give for `CCOc1cc2c(cc1OCC)C(c1cc(F)c(F)c(F)c1)NCC2` (stereo not given) here?
The activation was -0.242%.

How did the activation turn out when `COc1cc(Nc2ccnc(Nc3ccncc3)n2)cc(OC)c1OC` was run?
The activation was 1.57%.

`Cc1cccc2cnn(CC(=O)N3CCc4ccccc4C3)c12` was tested. Which activation did it give?
The activation was -2%.

For `Cc1ccc(S(=O)(=O)NCC(c2cccnc2)N2CCN(c3ccc(F)cc3)CC2)cc1` (stereo not given), which activation is on record?
Its activation is 4.96% (active).

`Cn1c(=NC(=O)CN2C(=O)c3ccccc3C2=O)sc2cc(F)cc(F)c21` was tested. Which activation did it give?
Its activation is 0.254%.

Which activation does the source give for `CC1CCN(CC(=O)Nc2ccccc2Cl)CC1` here?
The activation was 20.2% (active).

With `CCOC(=O)c1c(-c2ccc([N+](=O)[O-])cc2)csc1NC(=O)c1ccccc1` as the molecule, how does the activation read?
The activation was -1.07%.

With `CCN(CC)C(=O)Cn1cnc2sc(C(=O)NCc3ccc(Cl)cc3)c(C)c2c1=O` as the molecule, how does the activation read?
The activation was 0.437%.

How did the activation turn out when `Cc1ccc(/C(O)=C2\C(=O)C(=O)N(c3nnc(C)s3)C2c2cccc(Oc3ccccc3)c2)cc1` (stereo not given) was run?
Its activation is 2.53%.

Which activation does the source give for `Cc1cccnc1CN1CCN(C(=O)Cn2nnnc2CN(C)C(C)C)CC1` here?
Its activation is -1.06%.

Which activation does the source give for `COCCNC(=O)CCCNC(=O)Cn1cnc2sc(C)c(C)c2c1=O` here?
Its activation is 1.23%.

With `CCCn1c(=N)c(C(=O)NC2CCCCC2)cc2c(=O)n3cccc(C)c3nc21` as the molecule, how does the activation read?
The activation was -0.974%.

`O=C(NCCN1CCOCC1)c1cncc(-c2ccccc2)c1` was tested. Which activation did it give?
Its activation is -0.0692%.

Which activation does the source give for `CC(=O)c1cccc(-c2cccc(C(=O)Nc3ccc(N4CCOCC4)cc3)c2)c1` here?
Its activation is -0.102%.

How did the activation turn out when `CCCn1ncc(CN2CCCC(N3CCC(CO)CC3)C2)c1C` (stereo not given) was run?
The activation was 6.31% (active).

With `COc1cc(OC)cc(-c2nc(-c3ccccc3)c(-c3cccs3)[nH]2)c1` as the molecule, how does the activation read?
Its activation is 0.0508%.

For `Cc1ccc(CSCc2nnc(SCC(=O)Nc3nccs3)n2C)cc1`, which activation is on record?
Its activation is 0.977%.

`CC/C(=N\N=C1/NC(=O)C(CC(=O)O)S1)c1ccc(C)cc1` (stereo not given) was tested. Which activation did it give?
Its activation is -1.1%.

How did the activation turn out when `O=C1N[C@@H](Cc2ccc(Cl)cc2)C(=O)N2C[C@@H](NCc3nc(-c4ccc(F)cc4)cs3)C[C@@H]12` was run?
Its activation is -2.22%.

`NC(=O)C12CC3CC(CC(C3)C1)C2` was tested. Which activation did it give?
The activation was -0.0547%.

With `O=C(O)COc1ccc(N2C(=O)C(=O)/C(=C(\O)c3ccccc3)C2c2ccc(Cl)cc2Cl)cc1` (stereo not given) as the molecule, how does the activation read?
Its activation is 6.19% (active).

With `CCOC(=O)CCC(=O)OC(C(=O)c1ccccc1)c1ccccc1` (stereo not given) as the molecule, how does the activation read?
Its activation is 0.912%.

Which activation does the source give for `COc1ccc(OC)c(NC(=O)CN(c2cccc(C)c2C)S(C)(=O)=O)c1` here?
Its activation is 5.98% (active).

Which activation does the source give for `CCOc1ccc(CCNC(=O)Cn2c(-c3cncs3)nc3ccccc32)cc1OCC` here?
The activation was -0.67%.

How did the activation turn out when `COc1cccc(NC(=O)CN(C)S(=O)(=O)c2ccc3c(c2)SCC(=O)N3)c1` was run?
The activation was 5.58% (active).

For `O=C(COc1ccc(Cl)cc1Cl)NCc1nc(-c2ccccc2)no1`, which activation is on record?
The activation was -1.12%.

How did the activation turn out when `COCCn1cc(C(=O)N2CCCCCC2)c2c3ccccc3n(C)c2c1=O` was run?
Its activation is 0.412%.

`COC(=O)[C@@H]1CC[C@H](C)[C@@H](c2ccc(C)cc2)N1C(=O)c1ccc(/C=N/O[C@H](C)c2cn([C@@H]3COC[C@H]3O)nn2)cc1` was tested. Which activation did it give?
Its activation is 7.09% (active).

For `Cc1ccc(OCCN2CCNCC2)cc1C`, which activation is on record?
The activation was -1.28%.

How did the activation turn out when `Cc1[nH][nH]c(=O)c1C(c1ccc(-c2ccc(Cl)cc2)o1)c1c(C)[nH][nH]c1=O` was run?
The activation was 0.733%.

Which activation does the source give for `CCOC(=O)C1=C(N)OC2=C(C(=O)CC(C)(C)C2)C1c1cc(OC)ccc1F` (stereo not given) here?
Its activation is -1.02%.

Which activation does the source give for `O=C1Cc2cc(S(=O)(=O)Nc3ccc(C(F)(F)F)cc3)cc3c2N1CCC3` here?
Its activation is -0.781%.

Which activation does the source give for `CCOC(=O)c1c(NC(=O)COC(=O)C(C)c2c(F)c(F)cc(F)c2F)sc2c1CCCC2` (stereo not given) here?
Its activation is 1.7%.

For `CC(C)(C)NC(=O)Cc1coc2ccc3ccccc3c12`, which activation is on record?
The activation was 5.9% (active).

Which activation does the source give for `Cc1ccc(C2(C)NC(=O)N(CC(=O)c3ccc(Br)s3)C2=O)cc1` (stereo not given) here?
Its activation is 1.11%.

For `Cc1cnc(C(=O)N2CCc3ccc(NC(=O)Cc4ccccc4F)cc3C2)cn1`, which activation is on record?
Its activation is 1.39%.
